The text below walks through data of PubChem BioAssay.

Each structure is given as a SMILES string. Active and inactive are the calls of the source.

Experiment [1] deals with Human papillomavirus type 1a protein E7 (residues 44-93). In words: small molecules binding HPV E7 44-93 – biochemical, small-molecule microarray, residues 44-93, 635 nm fluorescence, primary screen (AID 1108).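 Further: E7 fragment applied at 1 µg/mL in TBST for 1 h at 4 C; score combines spot fluorescence with its signal to noise ratio.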 The note with it: fluorescence 635 nm, higher = more signal.
Experiment [2] is described as follows: hepatitis C replication reporter changes, two-sided – Huh7 cells, luciferase reporter, HCV replication inhibitor project, primary screen (AID 1109).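 Further: huh7 hepatoma cells harbouring a luciferase neomycin HCV replicon reporter; luciferase luminescence as measure of HCV replicon replication; test concentration not given here.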 Conditions: Huh7 HCV replicon luciferase reporter, 48 h; higher = more signal. A general note: A reporter such as luciferase makes a cellular process visible.
The target of experiment [3] is Left-right determination factor 2 (Homo sapiens) (UniProt O00292). Briefly: small molecules binding LEFTY2 protein – biochemical, small-molecule microarray, 635 nm fluorescence scan, primary screen (AID 1110). Conditions: higher = more signal.
Experiment [4] concerns the target Calmodulin-1 (Homo sapiens) (UniProt P0DP23). In words: small molecules binding calmodulin-1 with EGTA – biochemical, small-molecule microarray, Cy5-labelled CALM1, profiling panel (AID 1111).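 Further: labelled calmodulin applied in Tris saline Tween buffer holding calcium plus EGTA and DTT.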 The note with it: Cy5-CALM1 binding fluorescence, higher = more signal.
Experiment [5] has the same target. Briefly: small molecules binding Ca-loaded calmodulin-1 – biochemical, small-molecule microarray, Cy5-labelled CALM1, plus calcium, artefact control for SMM control-protein annotation, profiling panel (AID 1112).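 Further: score merges spot fluorescence with signal to noise from triplicate slides.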 The note with it: Cy5-CALM1 binding fluorescence, higher = more signal.
A short description of experiment [6]: probe aWnt5a binding to arrayed compounds – biochemical, biotinylated probe, 635/667 nm fluorescence, primary screen (AID 1113).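 Further: score merges 667 nm fluorescence intensity with signal-to-noise per printed feature.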 The note with it: small-molecule microarray, higher = more signal.
Experiment [7] is described as follows: probe aShh binding to arrayed compounds – biochemical, biotinylated probe, 635/667 nm fluorescence, primary screen (AID 1114).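 Further: probe is biotin-labelled aShh protein from a stem cell growth factor screen; measures binding of labelled protein to compounds printed on the slide; score merges feature fluorescence at 667 nm with signal-to-noise.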 The note with it: small-molecule microarray, higher = more signal.
A short description of experiment [8]: probe aNog binding to arrayed compounds – biochemical, biotinylated probe, 635/667 nm fluorescence, primary screen (AID 1115).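 Further: probe is biotinylated aNog protein used at 0.15 µg/mL for 1 h at 4 C; z-score combines 667 nm fluorescence of each spot with its signal to noise.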 The note with it: small-molecule microarray, higher = more signal.
Experiment [9] addresses Torsin-1A-interacting protein 1 (Homo sapiens) (UniProt Q5JTV8). In words: compound microarray binding of lysate hLAP1 – cell lysate, small-molecule microarray, COS7 lysate, 635/667 nm fluorescence, primary screen (AID 1116). Conditions: 635 nm fluorescence, higher = more signal.
Experiment [10] addresses Alpha-bungarotoxin (Bungarus multicinctus) (UniProt P60615). In words: compounds binding labelled alpha-BTX control protein – biochemical, small-molecule microarray, Alexa647 label, 635/667 nm fluorescence, artefact control for SMM control protein annotation, profiling panel (AID 1117). Conditions: alpha-BTX-A647 binding fluorescence, higher = more signal.
The target of experiment [11] is Albumin (Bos taurus) (UniProt P02769). Briefly: compounds binding labelled BSA control protein – biochemical, small-molecule microarray, Alexa647 label, 635/667 nm fluorescence, artefact control for SMM control protein annotation, profiling panel (AID 1118).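 Further: score merges 667 nm emission intensity and signal-to-noise per printed compound spot.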 The note with it: BSA-A647 binding, fluorescence 635 nm, higher = more signal.
The nature of experiment [12]: probe aXIP binding to arrayed compounds – biochemical, NeuroSMM set, 635/667 nm fluorescence, primary screen (AID 1119).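 Further: probe is the protein aXip251-270 applied at 1 µg/mL to compound-printed slides; binding of probe to printed compounds measured as 667 nm fluorescence plus signal to noise.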 The note with it: small-molecule microarray, higher = more signal, called active from +8 up or from −8 down.
A short description of experiment [13]: probe aNOTCH3 binding on compound microarray – biochemical, small-molecule microarray, 635/667 nm fluorescence, primary screen (AID 1120).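 Further: probe is a biotin-tagged antibody raised against NOTCH3 rather than NOTCH3 protein; score merges spot fluorescence near 667 nm with spot signal to noise.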 The note with it: higher = more signal.
Experiment [14] is described as follows: probe aNOTCH2 binding on compound microarray – biochemical, small-molecule microarray, 635/667 nm fluorescence, primary screen (AID 1121).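 Further: score merges feature fluorescence read at 667 nm with its signal to noise.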 Conditions: higher = more signal.
For experiment [15], the target named is Carbonic anhydrase 2 (Homo sapiens) (UniProt P00918). In words: compounds binding carbonic anhydrase 2 – biochemical, small-molecule microarray, Alexa647-labelled CAII, profiling panel (AID 1122). The note with it: CAII-A647 binding fluorescence, higher = more signal.
Experiment [16] in a line: COS7 lysate on small-molecule microarray, probe aHis, 635 nm (AID 1123).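 Further: z-score combines 667nm fluorescence intensity with signal-to-noise per printed compound spot.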 Conditions: COS7 cell lysate, fluorescence, higher = more signal.
Experiment [17] is described as follows: probe aLAP1 signal on lysate-treated microarray – cell lysate, small-molecule microarray, COS7 lysate, primary screen (AID 1124).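 Further: lysate comes from COS7 cells expressing LAP1 and is applied at 0.3 µg/mL; score merges spot fluorescence near 667 nm with signal-to-noise over triplicate slides.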 Conditions: probe aLAP1, fluorescence, higher = more signal.
Experiment [18] deals with Sam68 (KHDRBS1). In words: compounds binding KHDRBS1 protein – biochemical, small-molecule microarray, 635 nm fluorescence, primary screen (AID 1125).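 Further: score merges 667 nm channel intensity with signal to noise over triplicate slides.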 Conditions: higher = more signal.
In experiment [19] the test system is Chordin-like protein 2 (CHRDL2). In words: compounds binding chordin-like 2 – biochemical, small-molecule microarray, 635 nm fluorescence, primary screen (AID 1126).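 Further: printed compound slides probed with Chrdl2 protein at 4 µg/mL for 1 h at 4 C; score merges 667 nm emission intensity with signal to noise over three replicate slides.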 The note with it: fluorescence 635 nm, higher = more signal.
In experiment [20] the target is Concanavalin-A (Canavalia ensiformis) (UniProt P02866). In words: compounds binding concanavalin A lectin – biochemical, small-molecule microarray, Alexa647 label, 635 nm, artefact control for SMM control protein annotation, primary screen (AID 1127).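 Further: z combines 667 nm emission intensity with signal-to-noise across three replicate slides.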 The note with it: ConA-A647 binding fluorescence, higher = more signal.
Chain of Concanavalin-A (Canavalia ensiformis) (P02866 whole entry, looked up): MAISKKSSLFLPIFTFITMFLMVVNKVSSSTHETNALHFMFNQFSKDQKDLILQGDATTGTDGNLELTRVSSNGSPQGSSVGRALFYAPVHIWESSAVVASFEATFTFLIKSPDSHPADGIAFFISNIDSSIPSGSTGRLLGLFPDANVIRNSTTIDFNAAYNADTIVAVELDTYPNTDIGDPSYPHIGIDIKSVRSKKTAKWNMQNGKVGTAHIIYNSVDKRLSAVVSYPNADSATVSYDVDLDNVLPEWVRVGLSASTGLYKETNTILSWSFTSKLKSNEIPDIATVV

Chain of Alpha-bungarotoxin (Bungarus multicinctus) (P60615 whole entry, looked up): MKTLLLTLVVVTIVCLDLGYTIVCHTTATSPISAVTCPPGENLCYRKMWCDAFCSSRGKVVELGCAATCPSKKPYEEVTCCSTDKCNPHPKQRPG
Chain of Left-right determination factor 2 (Homo sapiens) (O00292 whole entry, looked up): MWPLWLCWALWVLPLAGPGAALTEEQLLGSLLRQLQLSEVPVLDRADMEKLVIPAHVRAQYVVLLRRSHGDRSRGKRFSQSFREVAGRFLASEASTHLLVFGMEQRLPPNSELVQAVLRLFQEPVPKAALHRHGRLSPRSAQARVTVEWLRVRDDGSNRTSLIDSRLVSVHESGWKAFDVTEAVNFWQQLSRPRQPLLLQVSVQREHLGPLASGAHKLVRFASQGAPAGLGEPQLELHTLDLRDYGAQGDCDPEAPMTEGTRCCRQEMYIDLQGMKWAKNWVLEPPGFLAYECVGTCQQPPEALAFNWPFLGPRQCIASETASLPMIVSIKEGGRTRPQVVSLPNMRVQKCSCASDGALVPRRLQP
Chain of Torsin-1A-interacting protein 1 (Homo sapiens) (Q5JTV8 whole entry, looked up): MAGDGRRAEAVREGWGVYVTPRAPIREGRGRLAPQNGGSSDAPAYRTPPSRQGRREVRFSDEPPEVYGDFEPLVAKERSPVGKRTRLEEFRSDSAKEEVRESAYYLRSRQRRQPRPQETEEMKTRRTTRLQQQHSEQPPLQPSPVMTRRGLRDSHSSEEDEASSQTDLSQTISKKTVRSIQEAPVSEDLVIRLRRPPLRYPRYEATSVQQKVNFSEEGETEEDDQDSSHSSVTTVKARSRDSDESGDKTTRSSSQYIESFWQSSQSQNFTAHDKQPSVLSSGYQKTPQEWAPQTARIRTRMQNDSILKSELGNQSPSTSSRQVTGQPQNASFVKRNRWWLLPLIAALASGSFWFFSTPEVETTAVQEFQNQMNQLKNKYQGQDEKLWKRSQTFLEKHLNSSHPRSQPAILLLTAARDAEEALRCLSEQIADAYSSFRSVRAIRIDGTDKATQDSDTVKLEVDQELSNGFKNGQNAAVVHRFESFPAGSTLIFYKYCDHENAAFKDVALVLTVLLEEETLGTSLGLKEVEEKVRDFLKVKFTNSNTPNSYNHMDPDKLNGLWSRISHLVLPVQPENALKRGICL
Chain of Albumin (Bos taurus) (P02769 whole entry, looked up): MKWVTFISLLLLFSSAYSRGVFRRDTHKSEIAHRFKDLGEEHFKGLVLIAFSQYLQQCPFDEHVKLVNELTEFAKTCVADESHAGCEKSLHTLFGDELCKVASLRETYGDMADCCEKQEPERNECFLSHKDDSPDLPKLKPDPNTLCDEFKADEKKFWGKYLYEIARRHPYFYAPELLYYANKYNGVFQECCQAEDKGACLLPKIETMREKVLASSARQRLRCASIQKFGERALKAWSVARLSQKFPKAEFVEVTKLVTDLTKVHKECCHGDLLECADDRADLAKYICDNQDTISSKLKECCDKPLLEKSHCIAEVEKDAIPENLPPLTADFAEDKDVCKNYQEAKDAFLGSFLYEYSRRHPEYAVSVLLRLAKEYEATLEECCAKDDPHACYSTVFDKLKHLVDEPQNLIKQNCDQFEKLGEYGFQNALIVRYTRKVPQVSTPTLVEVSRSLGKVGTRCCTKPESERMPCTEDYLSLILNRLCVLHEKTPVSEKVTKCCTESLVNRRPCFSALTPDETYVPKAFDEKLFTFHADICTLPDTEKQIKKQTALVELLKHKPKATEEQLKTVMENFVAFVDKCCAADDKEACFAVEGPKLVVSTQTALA

In the case of `COc1ccc(-c2cnnc(CCCn3ccnc3-c3ccccc3)n2)cc1`, the composite z-score is 0.412 in experiment [1]; 0.774 in [3]; 0.212 in experiment [4]; -0.686 in experiment [5]; -0.103 in experiment [6]; -0.0769 in [7]. Further, the composite z-score is -0.395 in [8]; 0.917 in experiment [9]; 0.587 in experiment [10]; 0.223 in experiment [11]; 0.291 in [13]; -0.126 in experiment [14]. Further, the composite z-score is 0.536 in experiment [15]; 0.0412 in experiment [16]; 1.08 in experiment [17]; 0.943 in [18]; 0.919 in [19]; 0.418 in experiment [20]. Further, in experiment [2], the z-score is -2.57. Further, the composite Z-score in experiment [12] is 0.391 (inactive).
For `C[C@@H](c1ccccc1)N1C(=O)[C@H]2[C@H]3[C@H](O)[C@H](O)CC(=NNC(=O)OCc4ccccc4)[C@@H]3CC[C@H]2C1=O`, the composite z-score was -0.347 in [1]; 1.17 in experiment [3]; -1.16 in experiment [4]; -1.94 in experiment [5]; -0.158 in [6]; 0.0062 in experiment [7]. The composite z-score is -0.545 in experiment [8]; -0.043 in [9]; -0.716 in experiment [10]; 0.517 in experiment [11]; -0.0647 in experiment [13]; -0.148 in experiment [14]. In addition, the composite z-score in experiment [15] is -0.191; in experiment [16] it was -0.231; in experiment [17] it was -0.723; in [18], 0.723; in experiment [19], 1.45; in [20] it was -0.569. The compound further displayed a z-score in [2] of -1.01. The composite Z-score in [12] is 0.581 (inactive).
Consider `COC(=O)C1=C(C)N(Cc2ccccc2)C2=C3C(=O)OCC[C@@H]3[C@@](O)(C(=O)OC)C(=O)N2[C@@H]1c1ccccc1`, for which the composite z-score was -0.0816 in experiment [1]; 0.528 in experiment [3]; -0.0583 in experiment [4]; -0.689 in experiment [5]; -0.13 in experiment [6]; 0.0278 in experiment [7]. The composite z-score in [8] is -0.189; in experiment [9], -0.207; in experiment [10], 0.415; in experiment [11], -0.0298; in experiment [13], 0.0182; in [14] it was -0.14. For the same compound, the composite z-score was -0.085 in experiment [15]; 0.132 in [16]; -0.186 in experiment [17]; -0.0394 in experiment [18]; 0.487 in experiment [19]; 0.325 in experiment [20]. The compound also gave a z-score in experiment [2] of 0.935. In addition, the composite Z-score in [12] was -0.135 (inactive).
As for `COC(=O)CC=C[C@@H](C)[C@@H](C=NOC[C@@H](O)[C@H]1O[C@@H]2OC(C)(C)O[C@@H]2[C@H]1O)OC`, the composite z-score in [1] is 0.416; in experiment [3] it was 0.638; in experiment [4] it was -0.139; in [5] it was -0.565; in [6], -0.012; in [7], -0.0035. Moreover, the composite z-score is -0.234 in experiment [8]; 0.422 in experiment [9]; 0.265 in experiment [10]; -0.0287 in experiment [11]; -0.0647 in experiment [13]; -0.13 in experiment [14]. For the same compound, the composite z-score is -0.131 in [15]; -0.104 in experiment [16]; 0.149 in [17]; 0.444 in experiment [18]; 0.744 in [19]; 0.333 in experiment [20]. In addition, the z-score in experiment [2] is -0.594. Besides, in [12], the composite Z-score was -0.931 (inactive).
On to `CO[C@H]1COC(=O)CC=C[C@@H](C)COC(=O)[C@H]2CCCN2C(=O)CC=C[C@H]1C`, for which the composite z-score in experiment [1] was -0.858; in experiment [3], 1.48; in experiment [4] it was -1.05; in experiment [5], -1.72; in [6], -0.0721; in experiment [7], 0.684. Further, the composite z-score in experiment [8] was -0.542; in [9] it was 1.03; in experiment [10] it was -1.25; in experiment [11] it was -0.893; in [13] it was -0.122; in experiment [14], -0.166. Also, the composite z-score in experiment [15] was -0.516; in [16], -0.916; in [17] it was 0.449; in experiment [18], 0.536; in experiment [19], 1.19; in experiment [20] it was -0.923. This compound also returned a z-score in experiment [2] of -0.0849. Also, the composite Z-score in experiment [12] is 0.297 (inactive).
Take `CO[C@@H]1C=CCC(=O)N[C@@H](C)C(=O)OC[C@@H](NS(=O)(=O)c2ccc(C)cc2)[C@H](C)C=CCC(=O)OC[C@H]1C`: the composite z-score is -0.844 in experiment [1]; 0.957 in [3]; -0.062 in [4]; -0.417 in [5]; -0.18 in [6]; 0.0442 in experiment [7]. Moreover, the composite z-score in [8] is -0.0116; in experiment [9] it was -0.159; in experiment [10], -0.135; in [11], -1.19; in [13], -0.0898; in experiment [14], -0.242. The composite z-score was -0.662 in experiment [15]; -0.971 in experiment [16]; -0.0366 in experiment [17]; -0.583 in [18]; 1.07 in [19]; -0.479 in [20]. The z-score in [2] turned out to be 0.46. The composite Z-score in experiment [12] was 0.51 (inactive).
